Measurements taken from PubChem BioAssay (NCATS).
Records with an inconclusive call do not appear. Values without a mark were called inactive. The call rests on the fitted dose curve; in most records, active means well fitted cell-killing curve with a large enough effect; inconclusive means small, poorly fitted or top-dose-only effect, or effect the other way; inactive means flat fitted curve, though single readings scatter.

test system: CASKI; experiment: Primary qHTS to identify gynecologic anti-cancer compounds using libraries of approved drugs and bioactive compounds (AID 1345084); conditions: Gynecologic cancer cell panel viability, ATPlite luminescence, 48 h; series mostly up to 57.5 µM; activity change, negative = cytotoxicity: at the top concentration; further: nearly all actives have a fitted effect of over 55% in size
Outline: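 In this quantitative HTS, cell killing is estimated from loss of ATP-dependent luciferase light. Cells see five compound concentrations over a 48 h exposure.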
On the % scale 0 is the no-effect control and ±100 the full control effect.

Molecule | activity change, negative = cytotoxicity
COc1cc(/C=C/C(=O)O[C@H]2C[C@@H]3C(C(=O)O)=CO[C@@H](O[C@@H]4O[C@H](CO)[C@@H](O)[C@H](O)[C@H]4O)[C@@H]3[C@H]2C)ccc1O | -3.51% [at 25.3 µM]
H-DPPDPDRFYGMM-NH2 | 8.19% [at 25.3 µM]
CC1(C)C=Cc2c(ccc3c2N=C2C(C)(C)[C@@H]4C[C@]56CCCN5C(=O)[C@@]4(C[C@]23O)NC6=O)O1 | 8.41% [at 25.3 µM]
O=C(OC[C@H]1O[C@@H](Oc2ccccc2COC(=O)C2(O)C=CCCC2O)[C@H](O)[C@@H](O)[C@@H]1O)c1ccccc1 (stereo not given in full) | -5.02% [at 25.3 µM]
Cc1cc(CNC(=O)c2cc(C(=O)NCc3ccc(F)c(C)c3)ncn2)ccc1F | 3.69%
CC(C)=CC1C[C@](C)(O)[C@@H]2[C@H]3CCC4[C@@]5(C)CC[C@H](O[C@@H]6OC[C@H](O)[C@H](O[C@@H]7O[C@H](CO[C@@H]8O[C@H](CO)[C@@H](O)[C@H](O)[C@H]8O)[C@@H](O)[C@H](O)[C@H]7O)[C@H]6O[C@@H]6O[C@@H](C)[C@H](O)[C@@H](O)[C@H]6O)C(C)(C)[C@@H]5CC[C@@]4(C)[C@@]34CO[C@@]2(C4)O1 (stereo not given in full) | 12.3% [at 11.6 µM]
CC(=O)NCC1CN(c2ccc(-c3ccc(CNCc4cn[nH]n4)cc3)c(F)c2)C(=O)O1 (stereo not given) | -7.03%
COC(=O)[C@H](Cc1ccc([N+](=O)[O-])cc1)NC(=O)c1cccc2ccccc12 | 2.11%
Cn1nccc1-c1ccccc1Oc1ccc(S(=O)(=O)Nc2nccs2)cc1C#N | 11%
CSCC1OC(n2cnc3c(N)ncnc32)C(O)C1O (stereo not given) | 10.5%
COc1ccc([C@H]2OC[C@H]3[C@@H]2CO[C@@H]3c2ccc(O[C@@H]3O[C@H](CO)C(O)[C@H](O)[C@H]3O)c(OC)c2)cc1OC (stereo not given in full) | 7.28% [at 25.3 µM]
CC1CCC2C(C(=O)O)=CC3(O)CC(C)(C)CC123 (stereo not given) | -4.54%
COc1cccc(CNc2ccc(S(=O)(=O)Nc3nc4ccccc4s3)cc2)c1O | 0.395%
C=C1CCC2C(C)(C(=O)OC)CCCC2(C)C1CCC1=CCOC1=O (stereo not given) | -0.552% [at 38.5 µM]
CC1=C2CC3C(CCC3(C)O)C(C)(O)CC2OC1=O (stereo not given) | 9.08%
Cc1occc1C(=O)n1ccnc1 | 7.84%
O=C(O)CC1(O)C(=O)Nc2ccccc21 (stereo not given) | 16.5%
CN(C)C(=O)C(O)C(Cc1ccccc1)NC(=O)c1cc2cc(Cl)ccc2[nH]1 (stereo not given) | 10.7%

Molecule | activity change, negative = cytotoxicity
O=C(CCc1ccccc1)c1c(O)c([C@@H]2O[C@H](CO)[C@@H](O)[C@H](O)[C@H]2O)c(O)c([C@@H]2O[C@H](CO)[C@@H](O)[C@H](O)[C@H]2O)c1O | 6.1% [at 25.3 µM]
CC(O)C1NC(=O)C2CCCN2C1=O (stereo not given) | 1.2%
CC1(C)OC(=O)CC(O)C2(C)C1CC(=O)C1(C)C2C(O)CC2(C)C(c3ccoc3)OC(=O)C3OC321 (stereo not given) | 0.25% [at 25.3 µM]
CC(=O)OC1CCC2(C)C(CCC3(C)C2CC=C2C4CC(C)(C)CCC4(C)CCC23C)C1(C)C(=O)O (stereo not given) | 1.43% [at 25.3 µM]
C=C(CCO)C(=O)OCC1OCC(OC(=O)C(=C)CCO[C@@H]2O[C@H](COC(=O)C(=C)CCO[C@@H]3O[C@H](CO)[C@@H](O)[C@H](O)[C@H]3O)[C@@H](O)[C@H](O)[C@H]2O)C(O)C1O (stereo not given in full) | -12.1% [at 25.3 µM]
CC(C)C1CCC(CO)=CC1/C=C(\CO)C(=O)OCC1(O)CCC(C(C)C)C2C=C(C(=O)O)COC(=O)C21 (stereo not given) | -6.31% [at 25.3 µM]
Fc1cccc(CN(C2=NCCN2)c2c(Cl)cccc2Cl)c1 | -2.83%
C[C@]12CCC[C@](C)(C(=O)O)C1CCC13CC(CO)C(CCC12)C3 (stereo not given in full) | 21.3% [at 38.5 µM]
O=C(/C=C/c1ccc(O)cc1)OC[C@H]1O[C@H](O[C@@]2(CO)O[C@@H](CO)[C@H](O)[C@H]2O)[C@H](O)[C@@H](O)[C@@H]1O | 13.1% [at 25.3 µM]
c1ccc2c(Nc3nnc(-c4ccncc4)s3)cccc2c1 | -21.1%
C/C=C/C=C/C=C/C(=O)O[C@@H]1[C@@H](OC)C2=C(C(=O)N(C(CCC(=O)O)C(=O)O)C2)[C@@]2(C)CCCC(C)(C)[C@H]12 (stereo not given in full) | 1.02% [at 25.3 µM]
O=C(OC[C@H]1O[C@@H](Oc2ccccc2CO)[C@H](O)[C@@H](O)[C@@H]1O)c1ccccc1 | 2.39% [at 38.5 µM]
C[C@H]1[C@@H](O)[C@H](O)C2[C@]3(C)C([C@@H](O)[C@H]4OC(=O)[C@@H]1[C@@]24C)[C@](C)(O)C=C[C@H]3O[C@@H]1O[C@H](CO)[C@@H](O)[C@H](O)[C@H]1O (stereo not given in full) | 20.7% [at 25.3 µM]
COc1ccc(C(=O)NCc2cc(C(C)C)no2)cc1OC1CCN(C)CC1 | 12%
CC(C)=C1C[C@@]2(C)C(=CC1=O)CC[C@@H](O)[C@@H]2C | 1.01%
Cc1ccccc1NC(=O)Nc1ccc(CN2C(=O)N([C@@H](CC(C)C)C(=O)N[C@@H](CC(=O)O)c3ccccc3)C(=O)C2(C)C)cc1 | 4.38%
COc1c(-c2ccc(O)cc2)cc(OC)c2c1oc1cc(O)c(OC3OC(CO)C(O)C3O)cc12 (stereo not given) | 2.67% [at 25.3 µM]
